Bioassay records deposited in PubChem BioAssay by National Center for Advancing Translational Sciences (NCATS).
Sampled rows, rich in hits. Any-hit rate of the full collection: about 7.3%.
AmpC inh no detg – inhibitors of E. coli AmpC beta-lactamase without detergent; P00811; AmpC nitrocefin hydrolysis, absorbance 480 nm, 0.0001% Triton; Potency, µM (top dose mostly 57.1 µM), usual class: inhibitors; hit rate 0.52% among 330,000; also: nearly all actives have a fitted effect of over 20% in size
Target sequence (P00811 whole entry, looked up): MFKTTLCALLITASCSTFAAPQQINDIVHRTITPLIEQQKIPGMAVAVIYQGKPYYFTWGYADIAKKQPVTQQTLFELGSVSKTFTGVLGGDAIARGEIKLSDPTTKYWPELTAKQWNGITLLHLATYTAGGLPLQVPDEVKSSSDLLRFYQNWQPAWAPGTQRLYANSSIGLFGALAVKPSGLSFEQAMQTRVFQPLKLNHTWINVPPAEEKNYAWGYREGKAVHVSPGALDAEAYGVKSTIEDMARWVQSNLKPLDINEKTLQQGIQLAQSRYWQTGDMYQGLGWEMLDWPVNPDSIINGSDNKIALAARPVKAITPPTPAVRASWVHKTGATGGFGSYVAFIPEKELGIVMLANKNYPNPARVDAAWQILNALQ
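AmpC (5.3 nM in the dispensed reagent) in 20 mM phosphate pH 7.0 with 0.01% (detergent screen) or 0.0001% Triton X-100 was preincubated with compounds for 15 min at room temperature. Nitrocefin was then added from an 800 uM solution, and hydrolysis was followed at 480 nm.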
HCV inhibitor – inhibitors of hepatitis C virus infection; Huh7.5.1 HCVcc-Cre infection, luciferase reporter, 44 h; Potency, µM (titrated, usually from 41.8 µM), hits mostly inhibitors; hit rate 3.4% among 340,000
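A cell-based infection assay in which seeded cells (1,000 per well) receive test compound after 4 h, are inoculated with HCVcc-Cre at approximately 0.5 moi, and are incubated 44 h before luminescence detection.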
AmpC detergent – blocks E. coli AmpC beta-lactamase in detergent assay; hit rate 0.041% among 370,000; Potency, µM (series often up to 114 µM), actives largely listed as inhibitors; AmpC hydrolysis of nitrocefin, absorbance 480 nm, 0.01% Triton; P00811; AID 485294; also: nearly all actives have a fitted effect of over 25% in size
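AmpC (5.3 nM in the dispensed reagent) in 20 mM phosphate pH 7.0 with 0.01% (detergent screen) or 0.0001% Triton X-100 was preincubated with compounds for 15 min at room temperature. Nitrocefin was then added from an 800 uM solution, and hydrolysis was followed at 480 nm.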
HCMV inh – inhibitors of human cytomegalovirus | HFF cells, HCMV-luciferase reporter, 72 h; stronger effect = lower value | activity change, negative = inhibition, % at 57.5 µM | hit rate 4.5% among 410,000 | AID 1259415; in the data active = activity change below about -60%; inconclusive = no clear call, values can overlap the other calls; inactive = above about -39%
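Human foreskin fibroblasts infected with luciferase-reporter HCMV at MOI 1 PFU/cell, compounds at two doses. Luciferase measured 72 h post infection; normalized to buffer-only basal and Salinomycin (10uM) controls.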
FMDV antiviral – antivirals against foot and mouth disease virus; hit rate 1.2% among 410,000; FMDV antiviral cell-based qHTS; Potency, µM (series often up to 57.9 µM), usual class: inhibitors; AID 1159524; calls by dose curve; tested in HEK293T cells; also: read-out not given here; nearly all actives have a fitted effect of over 45% in size
Large screens that a line does not name were inactive; ! = not active in a repeat. Unless noted, calls follow the shape of the dose curve; as a rule, active = well fitted curve in the direction sought with a large enough effect; inconclusive = small, poorly fitted or top-dose-only effect, or another doubt; inactive = no such curve, though single readings can be large; an effect the other way counts as inactive or inconclusive.

CC(C)N1CCc2c(sc(NC(=O)CCS(=O)(=O)c3ccccc3)c2C(N)=O)C1	HCMV inh -111
CCN(c1ccccc1)S(=O)(=O)c1cc(C(=O)Nc2ccccc2Cl)ccc1F	HCV inhibitor inconclusive, AmpC detergent inconclusive, HCMV inh -63, FMDV antiviral inconclusive
O=C(Nc1ccc(-c2nnn(CC(=O)N3CCN(C(=O)c4ccco4)CC3)n2)cc1)c1ccc(F)cc1	HCV inhibitor 10µM
Cc1cc(C)c2nc(N(CCCN(C)C)C(=O)C3=COCCO3)sc2c1	HCV inhibitor 32µM
Fc1cccc(NC(=S)NNc2c3ccccc3nc3ccccc23)c1	HCV inhibitor 4.5µM, FMDV antiviral inconclusive
CCN(Cc1cc2cc(C)ccc2[nH]c1=O)C(=O)c1cccc([N+](=O)[O-])c1	none
CC(C)NC(=O)NC(=O)COC(=O)c1c2c(nc3ccccc13)CCC2	HCV inhibitor 4.5µM, HCMV inh inconclusive, FMDV antiviral 11µM
C[C@@H]1O[C@@H](O[C@@H]2C=C3CC[C@@H]4C(CC[C@]5(C)[C@@H](c6ccc(=O)oc6)CC[C@]45O)[C@@]3(C)CC2)[C@H](O)[C@H](O)[C@H]1O (stereo partly drawn)	HCV inhibitor 0.56µM, HCMV inh -97, FMDV antiviral inconclusive
Cc1ccc(-c2csc3ncnc(N4CCN(Cc5ccccc5)CC4)c23)cc1	HCV inhibitor inconclusive, FMDV antiviral inconclusive
Cc1ccc(S(=O)(=O)N2CCN(C(=O)C3CCCC3)CC2)cc1C	none
O=[N+]([O-])c1cc(Cl)cc(/C=N\Nc2ccccn2)c1O	HCV inhibitor inconclusive, AmpC detergent inconclusive, HCMV inh -103
COc1ccc2nc(NC(=O)C3CCN(S(=O)(=O)c4cccc5nsnc45)CC3)sc2c1	HCV inhibitor inconclusive, HCMV inh -75, FMDV antiviral 7.9µM
O=C(COC(=O)c1ccccc1C(=O)N1CCN(c2ccc(F)cc2)CC1)NCc1ccccc1	FMDV antiviral 25.1µM
CCOc1ccccc1NC(=O)c1cn(C2CCCC2)c(=O)c2c1c1ccccc1n2C	HCMV inh inconclusive (no result: AmpC inh no detg, HCV inhibitor)
CCc1ccccc1NC(=O)CSc1ncc(S(=O)(=O)c2ccc(C(C)C)cc2)c(N)n1	FMDV antiviral inconclusive (no result: AmpC inh no detg, HCV inhibitor)
Cc1ccc(C)c(NC(=O)CSc2nc3nc(-c4cccs4)cc(C(F)(F)F)c3c(=O)[nH]2)c1	AmpC inh no detg 3.5µM, HCV inhibitor inconclusive, FMDV antiviral inconclusive
O=C(c1ccc(CS(=O)(=O)c2c(Cl)cccc2Cl)o1)N1CCN(c2ccccn2)CC1	HCMV inh -66, FMDV antiviral inconclusive
O=C(Nc1ccccc1N1CCOCC1)C1(c2ccc(Cl)cc2)CCC1	HCMV inh -66, FMDV antiviral inconclusive
CCOC(=O)c1c(-c2ccccc2)csc1NC(=O)c1nc(SCC)ncc1Cl	none (no result: AmpC inh no detg, HCV inhibitor)
COc1ccc2[nH]c(C)c(CCNC(=S)Nc3ccccc3C)c2c1	HCV inhibitor inconclusive
S=C(Nc1ccccc1)Nc1nc2ccccc2n1CCOc1ccc(Cl)cc1	HCV inhibitor 10µM
COc1ccc(-c2csc(NC(=O)c3cccc(N4C(=O)CCC4=O)c3)n2)cc1C	HCMV inh inconclusive, FMDV antiviral inconclusive (no result: HCV inhibitor)
Cc1ccc(S(=O)(=O)N2C[C@H]3C(=O)C[C@@H](c4ccccc4)N(S(=O)(=O)c4cccc(C)c4)[C@H]3C[C@H]2c2ccccc2)cc1	none (no result: AmpC inh no detg, HCV inhibitor, AmpC detergent)
CCCCOc1c(Br)cc(CNCCCN2CCOCC2)cc1OC	HCV inhibitor 4µM
Cc1ccc(NC(=O)CNC(=O)Cn2c(C)cc3ccccc3c2=O)cc1F	none (no result: AmpC inh no detg, HCV inhibitor)
Cc1ccccc1Cn1c(=O)n(CC2CCC(C(=O)N3CCC(C)CC3)CC2)c(=O)c2sccc21 (stereo not drawn)	HCMV inh -75, FMDV antiviral inconclusive (no result: AmpC inh no detg, HCV inhibitor)
Cc1ccc(C(=O)Nc2ccccc2)cc1S(=O)(=O)Nc1ccc(Br)cc1	none (no result: AmpC inh no detg, HCV inhibitor)
CN(C)N=Nc1nc2c(c(=O)n(C)c(=O)n2C)n1CC1CO1 (stereo not drawn)	HCV inhibitor 3.98µM, HCMV inh -77.5
COc1ccc(C(=O)N2CCN(Cc3ccc4c(c3)OCO4)CC2)cc1[N+](=O)[O-]	HCV inhibitor inconclusive, HCMV inh -83
CCOc1ccc(-c2n[nH]c(C(=O)NN)c2C)cc1	AmpC inh no detg 28µM, HCV inhibitor inconclusive
NC(=S)N/N=C/c1cccc(/C=N/NC(N)=S)c1	none
C=CCn1c(SCC(=O)Nc2cc(Cl)ccc2C(=O)O)nc2sc(C)c(C)c2c1=O	AmpC detergent inconclusive
Cc1cc(NC(=O)COC(=O)CCn2c(C)csc2=O)c([N+](=O)[O-])cc1C	none (no result: AmpC inh no detg, HCV inhibitor, AmpC detergent)
CN(c1ccccc1)S(=O)(=O)c1ccc(NC(=O)c2nc(S(C)(=O)=O)ncc2Cl)cc1	HCV inhibitor 10µM, HCMV inh -111, FMDV antiviral 11µM
NS(=O)(=O)c1ccc(Oc2ccc(S(N)(=O)=O)cc2)cc1	none
O=S(=O)(c1ccccc1)N1CCC[C@@]2(CCN(Cc3ccccc3)C2)C1	none (no result: AmpC inh no detg, HCV inhibitor, AmpC detergent, HCMV inh)
COc1ccc(-c2noc(C(C)NC(=O)c3ccco3)n2)cc1OC (stereo not drawn)	none
O=C(COC(=O)c1ccccc1C(=O)N1CCN(c2ccccc2)CC1)Nc1ccc(F)cc1	HCV inhibitor inconclusive
C=CS(=O)(=O)c1ccc(Oc2ccc(S(=O)(=O)C=C)cc2)cc1	HCV inhibitor inconclusive, HCMV inh -101.6, FMDV antiviral 3.98µM
C=CCn1c(SCC(=O)Nc2sccc2C(N)=O)nc2ccccc2c1=O	HCV inhibitor 11µM, FMDV antiviral inconclusive
COc1ccc(NC(=O)CCN=C2NS(=O)(=O)c3ccccc32)cc1S(=O)(=O)N(C)C	none
CC(C)Oc1ccccc1C1CC(=O)Nc2cc3c(cc21)OCCO3 (stereo not drawn)	HCV inhibitor inconclusive, AmpC detergent inconclusive, HCMV inh -103.0, FMDV antiviral inconclusive
CC(C)(C)OC(=O)NCc1ccc(CNC(=O)c2nc[nH]c2C(=O)NCc2ccc(CNC(=O)OC(C)(C)C)cc2)cc1	HCV inhibitor inconclusive, HCMV inh inconclusive, FMDV antiviral 13µM (no result: AmpC detergent)
CCN1c2ccccc2NC2C1C(C(C)=O)C(=O)N2c1ccc(Cl)cc1 (stereo not drawn)	HCV inhibitor 10µM (no result: FMDV antiviral)
COc1ccccc1OCCn1cc(/C=N/NC(N)=S)c2ccccc21	HCV inhibitor 8.9µM, HCMV inh inconclusive, FMDV antiviral inconclusive
COC(=O)C(c1ccccc1)(c1cn(C)c2ccccc12)C(Nc1ccccc1)c1ccccc1 (stereo not drawn)	none (no result: AmpC inh no detg, HCV inhibitor, AmpC detergent, FMDV antiviral)
CC(C)c1c(C(=O)Nc2ccccc2)c(-c2ccccc2)c(-c2ccc(F)cc2)n1CC[C@@H](O)C[C@@H](O)CC(=O)O	HCMV inh -67 (no result: AmpC inh no detg, HCV inhibitor, AmpC detergent)
O=C(COC(=O)/C=C/c1ccc(OC(F)F)cc1)NC1CCCC1	none
CC(=O)N1c2ccc(S(=O)(=O)NCC3CCC(C(=O)Nc4cccc(C)c4C)CC3)cc2CC1C (stereo not drawn)	FMDV antiviral inconclusive (no result: AmpC inh no detg, HCV inhibitor)
CC(=O)c1sc2nc(-c3ccccc3)cc(C)c2c1N	none
COc1ccc(Cl)cc1NC(=O)CN(C)C1CCCCC1	HCV inhibitor inconclusive
C/C(=N\OCC(=O)OCC(=O)N(C)c1ccccc1)c1ccc2c(c1)OCO2	none
CCc1nc2nc(C)c(NS(=O)(=O)c3ccc(C(C)(C)C)cc3)c(=O)n2[nH]1	none (no result: AmpC inh no detg, HCV inhibitor)
